The campaign covered roughly 340,000 compounds. About 3,300 (0.97%) were called active. About 9% were inconclusive and are not listed. Calls follow the shape of the dose curve; as a rule, active = well fitted inhibition curve with a large enough effect; inconclusive = small, poorly fitted or top-dose-only effect, or effect the other way; inactive = flat fitted curve, though single readings scatter. This is one part of the list.
assay: qHTS Assay for Modulators of miRNAs and/or Inhibitors of miR-21; settings: HeLa miR-21-FLuc reporter, luciferase luminescence, 48 h; actives lower the signal; also: nearly all actives have a fitted effect of over 55% in size
Summary of the method: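 HeLa cells stably expressing CMV-driven firefly luciferase with a downstream miR-21 binding sequence, endogenously expressing miR-21, were treated with titrations (up to about 40uM final) for 48 hours at 37 degree Celsius. Luciferase luminescence was read after lysis.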
Potency is read from the fitted curve at half-maximal effect.

Potency, active:
O=C(N/N=C1/CC2C=CCC12)c1cccs1 (configuration not stated) 11.7 µM, Cc1ccc(NC(=S)NNC(=O)c2nn(C)c(C)c2Cl)cc1 5.85 µM, O=C(/C=C/Nc1ccc(F)c(F)c1)c1ccc(Br)cc1 1.85 µM, O=C(CSc1nnc2ccc3ccccc3n12)c1ccc(F)cc1 9.27 µM, COc1ccc(C(=O)Nc2ccccc2C(=O)O)cc1Cl 4.65 µM, COc1cc(/C=N/OCC(=O)NC2CCCCC2C)ccc1OCc1ccc(Cl)cc1 (configuration not stated) 4.65 µM, NC(=O)c1cnn(-c2ccc3ccccc3c2)c1N 16.5 µM, Cc1ccc(-c2cc(C(=O)O)n(Cc3ccccc3)n2)cc1 14.7 µM, Nc1nc(-c2ccc(Cl)cc2)nnc1-c1ccc(Br)cc1 2.07 µM, COC(=O)c1ccc(COc2ccc(C)cc2[N+](=O)[O-])o1 13.1 µM, COc1ccc(Nc2oc(-c3ccc(OC)cc3)nc2C#N)cc1 2.93 µM, CN(C)CCNC(=O)c1cc2sc3ccccc3c2s1 16.5 µM, COc1ccc(-n2ncc3c(N4CCCc5ccccc54)ncnc32)cc1 0.414 µM, Cc1ccc(/C=C(\C#N)C(=O)Nc2cccc(Cl)c2)o1 1.47 µM, Nc1c(-c2nc(-c3cccs3)no2)nnn1-c1cccc(F)c1 0.208 µM, O=C(NC1CCCCC1)c1ccc(-c2cccc([N+](=O)[O-])c2)o1 1.31 µM, Cc1c(Cl)cccc1NC(=O)c1noc2c1CCCC2 7.36 µM, Cc1cccc(-n2nnc(-c3nc(-c4cccs4)no3)c2N)c1 0.329 µM, Cc1cccc2c1-c1sc(C(=O)N3CCCCC3)cc1CO2 3.69 µM, O=C(c1ccc(-c2cccc(C(F)(F)F)c2)o1)N1CCOCC1 14.7 µM, N/C(=N\OC(=O)c1ccco1)c1cccc(Br)c1 3.69 µM, COc1ccccc1-c1cnn2c(NC3CCCC3)cc(C)nc12 5.85 µM, COc1ccc(-c2csc(N3CCSCC3)n2)cc1 10.4 µM, Cc1ccccc1OCC(=O)N1CCCc2ccccc21 14.7 µM, CCCC(=O)Nc1ccc2oc(-c3ccc(O)c(Br)c3)nc2c1 0.927 µM, CCc1ccc(O)c(-c2cc(C(=O)Nc3cccnc3)[nH]n2)c1 2.33 µM, CCOC(=O)c1c(C)[nH]c(N=Nc2ccc(C)cc2C)c1C 10.4 µM, O/N=C/c1cn(-c2ccc(Cl)cc2)nn1 13.1 µM, CC/C(=N\NC(=O)c1c[nH]c2ccccc12)c1cccs1 2.93 µM, CSc1nc(N)n2nc(-c3ccc(Cl)cc3)cc2n1 0.826 µM, COc1cccc(C(=O)Nc2cc3c(cc2Cl)OCCCO3)c1 0.826 µM

From PubChem BioAssay AID2289 (National Center for Advancing Translational Sciences (NCATS), 2010)
